Assay outcomes: PubChem, The Scripps Research Institute Molecular Screening Center
Rows were chosen to be rich in hits. Some 3.4% of all compounds tested hit in one or more screens of this group.
FBW7 act: FBW7 E3 ligase activators, primary screen, biochemical, AlphaScreen, human. F-box/WD repeat-containing protein 7 (Homo sapiens), Q969H0. AlphaScreen FBW7–phospho-cyclin E peptide binding, activator screen. normalized activity (activation), % at 26.1 µM. 650,000 tested, 0.13% active. AID 1259310, 2017; in the data active = normalized activity above about 1.9%;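 also: purified mutant Fbw7 with reduced substrate affinity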
Target sequence (Q969H0 whole entry, looked up): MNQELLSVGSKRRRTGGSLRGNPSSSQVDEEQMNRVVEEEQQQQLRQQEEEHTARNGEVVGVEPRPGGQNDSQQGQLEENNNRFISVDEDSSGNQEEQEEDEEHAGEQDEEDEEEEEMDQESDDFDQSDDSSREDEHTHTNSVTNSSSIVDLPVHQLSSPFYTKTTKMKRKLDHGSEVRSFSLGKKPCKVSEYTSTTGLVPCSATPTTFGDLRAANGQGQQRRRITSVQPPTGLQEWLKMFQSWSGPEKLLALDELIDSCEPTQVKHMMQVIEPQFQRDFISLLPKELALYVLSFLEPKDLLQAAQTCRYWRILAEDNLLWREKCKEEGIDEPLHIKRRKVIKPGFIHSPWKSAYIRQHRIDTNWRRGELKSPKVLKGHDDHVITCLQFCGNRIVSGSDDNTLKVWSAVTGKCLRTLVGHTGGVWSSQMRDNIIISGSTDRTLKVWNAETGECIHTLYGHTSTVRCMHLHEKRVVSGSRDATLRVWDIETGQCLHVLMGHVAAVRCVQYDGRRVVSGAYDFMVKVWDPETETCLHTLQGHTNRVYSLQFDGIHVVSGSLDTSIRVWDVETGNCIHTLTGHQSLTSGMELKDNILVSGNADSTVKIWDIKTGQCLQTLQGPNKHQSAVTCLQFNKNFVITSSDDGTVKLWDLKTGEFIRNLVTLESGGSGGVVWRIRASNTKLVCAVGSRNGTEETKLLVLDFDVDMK
GPR151 activ: activators of human GPR151, primary screen, cell-based, PathHunter beta-arrestin, luminescence. PathHunter beta-arrestin GPR151 cells. activation, % at 11.2 µM. 650,000 tested, 1% active; in the data active = activation above about 4.9%
TEAD-YAP inh: TEAD-YAP interaction inhibition, primary screen, TEAD-YAP interaction inhibitor project, luminescence, HEK-TIYL cells; TEAD-Gal4/YAP UAS-luciferase luminescence; inhibition, % at 9.12 µM; 640,000 tested, 1.4% active; AID 1259422, 2018; in the data active = inhibition above about 32%
MITF inh: MITF inhibitors, primary screen, biochemical, AlphaScreen, human. AlphaScreen MITF homodimerization, bead proximity signal. inhibition, % at 2.6 µM. 650,000 tested, 0.91% active. AID 1259374, 2018; in the data active = inhibition above about 50%
Large screens that a line does not name were inactive.

O=C(Oc1ccc2ccccc2c1)c1cccs1	none
O=c1c2ccccc2n2c(-c3ccsc3)nnc2n1Cc1ccccc1	none
O=C(Nc1ccc(-c2nc3ccccc3s2)cc1)C(F)(F)F	TEAD-YAP inh 67
CCC(C)n1c(SCc2ccccc2C)nc2ccsc2c1=O (stereo not drawn)	TEAD-YAP inh 47
O=C(CC(=O)NC1CCCCC1)N/N=C/c1ccc2c(c1)OCO2	none
CC(=O)NC(Nc1nnc(-c2ccccc2)s1)C(Cl)(Cl)Cl (stereo not drawn)	none
CC(=O)Oc1ccc(C(=O)O/N=C(\N)c2ccncc2)cc1	TEAD-YAP inh 32
Cc1csnc1NC(=O)c1c(N)nc2c(c1C(F)(F)F)OC1=C(CCCC1)O2	TEAD-YAP inh 79
N#Cc1nc(COc2ccc(Br)cc2)oc1NCc1ccco1	FBW7 act 23
c1ccc(OCCNc2nc(Nc3cccnc3)nc3c2ncn3-c2ccccc2)cc1	none
CCn1ccc2ccc(OC)cc2c1=O	FBW7 act 2.1
COc1cccc(NC(=O)Cn2c(C)cc(=O)c3cccc(OC)c32)c1	TEAD-YAP inh 49
NC(=O)c1cccn1Cc1cccc(Cl)c1	none
CC(=O)N(C(C)=O)c1ccc(-c2cnc(-c3ccc(N(C(C)=O)C(C)=O)cc3)nc2)cc1	none
CCN(CC)c1ccc(/C=N/Nc2nn[nH]n2)c(O)c1	none
CC1(C)CC2=NN(c3ccccc3)P(=O)(c3ccccc3)C2=C(N2CCOCC2)C1 (stereo not drawn)	none
OCc1cccc(-c2cnn3c(NCCc4cccnc4)ccnc23)c1	TEAD-YAP inh 89.5
Cc1cc(OCC(=O)NNC(=O)CCc2ccccc2)ccc1Br	FBW7 act 2.3
COc1ccc(C2CC(=O)C=C(Nc3cc(Cl)ccc3O)C2)cc1 (stereo not drawn)	FBW7 act 2.1
COc1ccccc1N1CCN(C(=O)c2cccc(Br)c2)CC1	TEAD-YAP inh 36.1
COc1cc(CNc2ccc(-c3cccc(C(C)=O)c3)cn2)cc(OC)c1OC	TEAD-YAP inh 34.1
CC(=O)C1=C(C)NC(SCC(N)=O)=C(C#N)C1c1ccc(Br)cc1 (stereo not drawn)	none
Cc1ccccc1Cc1c(C)nc2nc(SCC(=O)N3CCC(C)CC3)nn2c1C	none
CSc1ccc(CNn2c(-c3ccc(F)cc3)nc3ccccc3c2=O)cc1	none
Cc1ccc(-c2c(C(=O)NCCCN3CCC(C)CC3)oc(=O)c3ccccc23)cc1	none
O=C(NC(=S)Nc1ccc2c(c1)OCCO2)c1ccc2c(c1)OCO2	none
Cc1cccc(/C=C2\SC(=S)N(CCC(=O)O)C2=O)c1	TEAD-YAP inh 33.9
CC(=O)Nc1ccc(NC(=O)C2CCN(S(=O)(=O)c3c(C)cc(C)cc3C)CC2)cc1	none
Oc1c(Br)cc(CN2CCOCC2)c2cccnc12	TEAD-YAP inh 75.0, MITF inh 101.5
O=C(Nc1ccccc1C(=O)N/N=C/c1ccncc1)c1ccc([N+](=O)[O-])cc1	TEAD-YAP inh 41
COc1ccc(CCNC(=O)/C=C/c2ccc3c(c2)OCO3)cc1	none
COc1cc2c(cc1O)CC[C@@H]1[C@@H]2CC[C@]2(C)[C@@H](O)CC[C@@H]12	TEAD-YAP inh 53
CCCCN(C(=O)CNC(=O)c1ccco1)C(C(=O)NC1CCCCC1)c1cccs1 (stereo not drawn)	none
c1ccc(-c2csc(Nc3ccnc(Nc4ccc(N5CCOCC5)cc4)c3)n2)cc1	TEAD-YAP inh 64
Cc1ccc(C2CC(c3ccc(F)cc3)=NN2c2ccccc2)o1 (stereo not drawn)	FBW7 act 1.9
CCOC(=O)Nc1sc(C(=O)OC(C)C)c(C)c1C(N)=O	none
CCOc1ccc(NC(=O)CNC(=O)c2ccccc2)cc1	none
COc1cc([N+](=O)[O-])ccc1-c1ccc(C=C2C(=O)OC3(CCCC3)OC2=O)o1	none
COC(=O)C1=C(C)N(C)C(=O)NC1c1ccc(C(=O)OC)cc1 (stereo not drawn)	none
OCCC1CCCCN1c1ccnc2c(-c3cc4ccccc4o3)cnn12 (stereo not drawn)	TEAD-YAP inh 67
CCN1CCN(C(=O)/C(C#N)=C/c2cc(C)n(C3CCCC3)c2C)CC1	none
CC(C)n1cnc2c(Nc3ccccc3)nc(NC3CCC(O)CC3)nc21 (stereo not drawn)	TEAD-YAP inh 68.4
Oc1ccc(CCNc2nc(Nc3ccc(-n4ccnc4)cc3)nc3c2ncn3-c2ccsc2)cc1	TEAD-YAP inh 62
CCCNc1nc(N2CCCC2CO)nc2c1ncn2-c1ccsc1 (stereo not drawn)	TEAD-YAP inh 36.7
O=C(CCC(=O)N(C1CC1)C1CCN(Cc2ccccc2)CC1)NCCN1CCOCC1	none
CCOC(=O)c1sc(NC(=O)c2cc([N+](=O)[O-])ccc2Cl)nc1-c1ccccc1	TEAD-YAP inh 39
CCOc1ccc(S(=O)(=O)NCCc2ccccc2)c2cccnc12	none
O=C(O)CCCN1C(=O)/C(=C/c2ccc(O)cc2)SC1=S	TEAD-YAP inh 75.4
Cc1cccc(-n2nc3c(c2NC(=O)COc2ccc(Cl)cc2Cl)CS(=O)(=O)C3)c1C	none
Cc1ccc(C(=O)COc2cccc(N3C(=O)C4C5C=CC(C5)C4C3=O)c2)cc1 (stereo not drawn)	none
Cc1ccc(N2C(=O)N(CC(=O)Nc3ccccc3OC(F)F)C(=O)C2C)cc1 (stereo not drawn)	none
O=[N+]([O-])c1cccc(-c2csc(N3CCN(c4ncccn4)CC3)n2)c1	none
C=CCOc1ccc(C(=O)N2CCc3c(nc(N4CC(C)OC(C)C4)[nH]c3=O)C2)cc1 (stereo not drawn)	FBW7 act 7.4
Nc1nc2ccc(Cc3ccc4nc(N)sc4c3)cc2s1	TEAD-YAP inh 41.3
Cc1ccc(OCC(=O)O/N=C(\N)c2ccccc2Cl)cc1	none
CC(C)NC(=O)Cn1c(SCC(=O)Nc2nccs2)nc2ccccc21	none
CSCCC(=O)N1CCCC(C(=O)Nc2ccc(-c3cccc(F)c3)cc2)C1 (stereo not drawn)	none
COc1ccc(C(=O)C[n+]2cccc3cc(OC)ccc32)cc1	TEAD-YAP inh 53
Cc1cc(N2CCCC2)nc(Nc2ccc(NS(=O)(=O)c3cccc(F)c3)cc2)n1	TEAD-YAP inh 54
COc1ccc(NC(=O)CSc2nnc(COc3ccc(Cl)cc3)o2)cc1	none
CN(CCCNC(=O)CN(C)S(=O)(=O)c1ccc2c(c1)CCC(=O)N2)c1ccccc1	none
Cc1ccsc1/C=C(/C#N)C(=O)NCc1ccccc1	none
Cc1cccc(-n2cc(-c3ccccc3)c3c(NCCc4ccc(Cl)cc4)ncnc32)c1	none
COc1cccc(/C=N/NC(=O)c2cccc(NC(=O)c3ccccc3F)c2)c1O	TEAD-YAP inh 64
CCOc1ccc(/C=C/c2c([N+](=O)[O-])c(=O)n(C)c(=O)n2C)cc1	none
COc1ccc(CCNc2nc(NC3CCC(O)CC3)nc3c2ncn3-c2ccsc2)cc1 (stereo not drawn)	TEAD-YAP inh 48.4
CN(C)CCNC(=O)c1ccc2c(c1)CC(c1nc3ncc(-c4ccnc(N)n4)cc3[nH]1)CO2 (stereo not drawn)	MITF inh 72.0
Cc1nn(CCC#N)c2nc(C(Cl)(Cl)Cl)[nH]c(=O)c12	none
Cc1cccc(NC(=O)CSc2nnc(-c3c[nH]c4ccccc34)n2C)c1	none
COc1ccc(N2C(=O)C3ON(c4ccccc4C)C(c4cccnc4)C3C2=O)cc1 (stereo not drawn)	none
CC(C)Oc1ccc(C(=O)NCc2ccccc2)cc1	FBW7 act 2.5
